# Many of the other results were omitted from the sample, so hits are more common in it than they were.
# Shiga inhibitor: A qHTS for Small Molecule Inhibitors of Shiga Toxin | Vero cells, Shiga toxin protein synthesis inhibition reporter | inhibition, % at 38.7 µM | 290,000 compounds, 9.2% hits | AID 2315, 2010; in the data active means inhibition mostly above about 28%, no sharp cut-off; inactive means mostly below about 43%; further: 0% is about no effect
# Giardia FBPA inh: qHTS Assay for Inhibitors of Fructose-1,6-bisphosphate Aldolase from Giardia Lamblia | purified Giardia FBPA | Potency, µM (top dose mostly 59.6 µM), for inactives: at the highest dose activity, negative = inhibition, usual class: inhibitors | 290,000 compounds, 0.71% hits; further: potency means the concentration at half of the fitted maximal effect; on the % scale 0 is the no-effect control and ±100 the full control effect; nearly all actives have a fitted effect of over 55% in size
#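 40 nM FBPA preincubated 10 min at RT with compound (up to 57.5 uM final), then substrate plus GAPDH/TPI/NAD/arsenate coupling and diaphorase/resazurin added. Fluorescence read after 20 min at RT, 525/598 nm.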
# CHX counter: Cycloheximide Counterscreen for Small Molecule Inhibitors of Shiga Toxin; cell reporter, cycloheximide protein synthesis inhibition counterscreen; max response, %; 300,000 compounds, 12% hits; AID 2314, 2010; in the data active means max response mostly above about 13%, no sharp cut-off; inactive means mostly below about 14%; further: read at 38.3 µM for the half of the compounds with a filed dose; 0% is about no effect
# TbPYK inhibitor: qHTS of Trypanosoma Brucei Inhibitors; TbPYK enzyme, Kinase-Glo Plus ATP luminescence, 45 min; 410,000 compounds, 0.12% hits; Potency, µM (top dose mostly 76.8 µM), for inactives: at the top dose activity, negative = inhibition, usual class: inhibitors; AID 624173, 2012; pyruvate kinase (Trypanosoma brucei), Q57TT1; further: potency means the concentration at half of the fitted maximal effect; on the % scale 0 is the no-effect control and ±100 the full control effect; nearly all actives have a fitted effect of over 50% in size
#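 TbPYK + substrate in 50 mM TEA pH 7.2, 100 mM KCl, 10 mM MgCl2, 0.05% BSA, 0.01% Tween-20; cpd pinned; ADP 130 uM final; 45 min RT; Kinase-Glo Plus 10 min; luminescence endpoint.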
# LmPK inh: qHTS Assay for Inhibitors of Leishmania Mexicana Pyruvate Kinase (LmPK); Q27686; purified LmPK, Kinase-Glo ATP luminescence, 1 h; Potency, µM (top dose mostly 57.5 µM), for inactives: top-dose activity change, negative = inhibition, hits mostly inhibitors; 290,000 compounds, 0.37% hits; further: potency means the concentration at half of the fitted maximal effect; on the % scale 0 is the no-effect control and ±100 the full control effect
# Target sequence (Q27686 whole entry, looked up): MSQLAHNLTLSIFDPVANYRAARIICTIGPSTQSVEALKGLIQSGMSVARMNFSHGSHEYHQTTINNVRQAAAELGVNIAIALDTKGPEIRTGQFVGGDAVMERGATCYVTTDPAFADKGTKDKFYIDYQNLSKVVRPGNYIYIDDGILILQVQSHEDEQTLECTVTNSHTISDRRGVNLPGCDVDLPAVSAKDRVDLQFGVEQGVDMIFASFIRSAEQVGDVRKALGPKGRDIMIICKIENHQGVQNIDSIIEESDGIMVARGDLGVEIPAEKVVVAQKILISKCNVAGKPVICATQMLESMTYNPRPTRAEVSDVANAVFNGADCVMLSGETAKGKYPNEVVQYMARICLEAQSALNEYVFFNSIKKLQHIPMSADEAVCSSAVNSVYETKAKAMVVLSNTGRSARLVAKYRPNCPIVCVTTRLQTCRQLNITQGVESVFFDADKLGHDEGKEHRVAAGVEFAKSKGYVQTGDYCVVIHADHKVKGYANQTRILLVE
#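 Purified LmPK (0.1 nM) converted ADP (0.1 mM) to ATP with PEP (0.5 mM) in imidazole buffer pH 7.2 with KCl and MgCl2, 1 h at room temperature. ATP was read by Kinase-Glo luminescence; data normalized to uninhibited and no-enzyme controls.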
# Sm TGR inh: qHTS Assay for the Inhibitors of Schistosoma Mansoni Peroxiredoxins | Schistosoma mansoni thioredoxin glutathione reductase (TGR), Q962Y6 | Potency, µM (top dose mostly 114 µM), for the others: at the top dose activity change, negative = inhibition, hits mostly inhibitors | 360,000 compounds, 3% hits | purified TGR, DTNB reduction, TNB absorbance 405 nm; further: potency means the concentration at half of the fitted maximal effect; on the % scale 0 is the no-effect control and ±100 the full control effect; nearly all actives have a fitted effect of over 60% in size
#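 First, TGR (20 nM dispensed) and NADPH were mixed with compound. Second, a 15 min room-temperature incubation followed. Third, further NADPH and then DTNB were added to start the reaction. Finally, TNB absorbance was monitored kinetically.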
# Active calls of the source: *; ? = inconclusive; . = not tested or not shown; [ ] = remark or other dose. Unless noted, the call rests on the fitted dose curve; in most records, active means well fitted curve in the direction sought with a large enough effect; inconclusive means small, poorly fitted or top-dose-only effect, or another doubt; inactive means no such curve, though single readings can be large; an effect the other way counts as inactive or inconclusive.
SMILES,Shiga inhibitor,Giardia FBPA inh,CHX counter,TbPYK inhibitor,LmPK inh,Sm TGR inh
CCCOc1ccc(-c2nc(OC)c3ccccc3n2)cc1,112*,2%,35*,-7%,-1%,-32%
CC(=O)Nc1c2c(nn1-c1ccc(C)cc1C)CSC2,0,4%,-4,-1%,9%,-30%
COc1cc(NC(=O)COC(=O)c2ccc(C)c(S(=O)(=O)N3CCCCC3)c2)c(C)cc1[N+](=O)[O-],57*,1%,72*,1%,5%,3%
C=CCn1c(SCC(=O)Nc2nnc(C)s2)nnc1C1CC1,-23,.,16*,2%,-8%,0%
O=C(O)c1cc(N2N=C(C(F)(F)F)/C(=C/C=C/c3ccco3)C2=O)ccc1Cl,24,?,-2,?,-25%,10µM*
COc1cc(NC(=O)Cn2ncc(Cl)c(Cl)c2=O)c(C)cc1[N+](=O)[O-],-33,-1%,-12,0%,3%,40µM*
CC(=O)N1C[C@@H](CO)[C@@H](N(C)C(=O)C(C)(C)C)C[C@H]1c1ccccc1,.,.,.,3%,.,.
Cc1ccc(Nc2nc(N)c([N+](=O)[O-])c(NCCO)n2)cc1,24,-1%,13*,-5%,1%,2%
NC(=O)c1ccc(Oc2ccc(Cl)cc2)c([N+](=O)[O-])c1,-2,-3%,0,1%,-6%,11%
O=C(c1ccco1)N1CCN(c2ncnc3c(-c4ccc(Cl)cc4)nsc23)CC1,101*,3%,48*,0%,-8%,-11%
COc1ccc2c(c1)CCc1cn[nH]c1-2,23,4%,13*,-3%,-1%,0%
COc1ccc(-c2nc(C#N)c(NCc3ccc(F)cc3)o2)cc1OC,45,0%,24*,1%,2%,24%
COc1ccccc1OCc1ccc(C(=O)NCc2ccco2)o1,18,6%,7,-5%,5%,40µM*
Cc1c(C(=O)N(C)c2ccc(Cl)cc2)cnn1-c1ccccc1,.,10%,50*,2%,-1%,5%
Nc1nc(Nc2ccccc2)nc(C(F)(F)F)n1,47,9%,30*,-1%,-3%,7%
CC(=O)Nc1ccc(-c2nnc(SCC(=O)Nc3ccc4c(c3)oc3ccccc34)n2C)cc1,44,9%,16*,-17%,1%,26%
CN1CCN(c2nc(-c3ccc(Cl)s3)cs2)CC1,50*,-27%,46*,?,-6%,11%
C=C/C=C/CC1=C(C)[C@@H](OC(=O)[C@@H]2[C@@H](/C=C(\C)C(=O)OC)C2(C)C)CC1=O (tested in a mixture with another compound),.,.,.,-4%,.,.
Cn1ncc(Br)c1C(=O)N1CCc2ccccc21,16,-11%,-2,-9%,5%,?
O=C(Nc1ccc2c(c1)OCCO2)c1cnc2ccccn2c1=O,.,.,.,3%,.,.
Cc1ccc(C)c(Cn2nc(C)n3c(cc4cc(C)ccc43)c2=O)c1,.,.,.,0%,.,0%
O=C1NC[C@H](CCCCN2C[C@@H](Cc3ccccc3)N(CC3CCCCC3)C(=O)C2=O)N(CCC2CCCCC2)C1=O,.,.,.,4%,.,.
Cc1ccc(/C(C#N)=C\c2cn(C)c3ccccc23)cc1,25*,-15%,19*,.,-4%,7%
COc1ccccc1N1CCN(C(=O)c2cnn(C(C)(C)C)c2C2CCN(C(=O)OC(C)(C)C)CC2)CC1,.,.,.,0%,.,-2%
Cc1ccc(CCNC(=O)c2ccc(CS(=O)(=O)c3ccc(Cl)cc3)o2)cc1,.,.,.,-15%,.,-33%
SMILES,Shiga inhibitor,Giardia FBPA inh,CHX counter,TbPYK inhibitor,LmPK inh,Sm TGR inh
Clc1ccccc1N=C1NN=C(c2cccs2)CS1,98*,2%,53*,-2%,-3%[11.5 µM],9%
O=C(NCCSCc1ccco1)Nc1cccc(Cl)c1,40*,-11%,37*,19%,-2%,?
CSc1nn(Cc2cccc(Cl)c2)c(N(C(C)=O)C(C)=O)c1S(=O)(=O)c1ccccc1,.,.,.,-3%,.,-22%
O=C(NCC(c1cccnc1)N1CCc2ccccc2C1)c1ccc(F)c(F)c1 (configuration not stated),.,.,.,-8%,.,0%
Cc1cccc2sc(N(CCN(C)C)C(=O)C3CCN(S(=O)(=O)c4cccs4)CC3)nc12,.,.,.,0%,.,5%
Cc1cccc(NC(=O)N2CC(=O)Nc3sc4c(c3C2c2ccccc2)CCCC4)c1C (configuration not stated),.,.,.,-2%,.,3%
Cc1cccc(NC(=O)CCc2ccc(C)o2)c1,46,2%,18*,-31%,-3%,35µM*
O=S(=O)(N/N=C/c1cn(Cc2ccccc2)c2ccccc12)c1ccccc1,51*,-9%,15,6%,3%,-2%
O=C1ON=C(c2ccccc2[N+](=O)[O-])/C1=C/c1cccc([N+](=O)[O-])c1O,.,.,.,-4%,.,-2%
Cc1cccc(NC(=O)CN2C(=O)COc3ccc(S(=O)(=O)Nc4ccccc4)cc32)c1C,.,.,.,4%,.,-9%
COc1ccc(-n2ncc3c(NCc4ccco4)ncnc32)cc1,90*,-15%,39*,-3%,0%,50µM*
CC(C)C[C@@H]1Cc2[nH][nH]c(=O)c2[C@H](C(C)C)O1,.,.,.,2%,.,.
O=C(O)/C(=C\c1ccc(-c2ccccc2[N+](=O)[O-])o1)c1ccccc1,28*,-14%,11,1%,-16%,35µM*
O=C(CNC(=O)c1ccccc1)OCc1cc(=O)n2ccsc2n1,.,.,.,1%,.,7%
O=C1c2ccccc2S(=O)(=O)N1CC1CC(c2ccc(Cl)cc2)=NO1 (configuration not stated),66*,1%,61*,4%,3%,2%
Cc1ccc(S(=O)(=O)N[C@@H](Cc2ccccc2)C(=O)N2CCC[C@@H]2C(=O)O)cc1,-11,1%,-4,-9%,5%,-4%
COc1ccc(CCNc2ncnc3c2cnn3-c2ccc(F)cc2)cc1,.,.,.,0%,.,7%
Clc1ccc(Cc2nc(-c3ccncc3)no2)cc1,38,0%,17*,2%,-1%,0%
O=C(CSc1nnc(-c2ccco2)o1)c1ccc([N+](=O)[O-])cc1,-3,1%,9,-19%,4%,-11%
Cc1[nH]nc2c1C(c1ccc(-c3ccccc3C#N)o1)C(C#N)=C(N)O2 (configuration not stated),-9,?,-4,10%,-2%,13µM*
O=c1oc2ccc(Cl)cc2nc1/C=C(\O)c1ccco1,41*,?,25*,-5%,0%,?
COc1ccccc1-c1cncnc1NCc1cnc(C)cn1,.,-17%,.,.,.,.
CCOC(=O)C1=C(C)N=c2s/c(=C3/C(=O)Nc4ccccc43)c(=O)n2C1c1ccc(C)cc1 (configuration not stated),15,-7%,-3,-10%,-15%,20µM*
O=c1ncn(-c2cccc(F)c2)c2ncccc12,3,-1%,14*,-6%,-5%,0%
CCc1sc(C(=O)Nc2cccnc2)cc1Br,47*,.,30*,-4%,-5%,-18%

# Screening results from PubChem.
